PubChem BioAssay AID2235 (The Scripps Research Institute Molecular Screening Center, 2010)
Out of some 320,000 compounds screened, about 2,800 (0.88%) were called active. What follows is part of a selection rich in actives, with near analogues and random picks from the rest. Unmarked numbers belong to inactive results.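 Rule for the calls: active = inhibition above the mean inhibition of all tested compounds plus 3 SD, computed separately for each screening campaign (cut at about 15% in these data); inactive = the rest.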

target: Serine/threonine-protein phosphatase PP1-alpha catalytic subunit (Homo sapiens) (UniProt P62136); assay: inhibition of human PP1 catalytic subunit – biochemical, fluorescence, OMFP substrate, single point, counter-screen for PP5 inhibitor project, primary screen (AID 2235); settings: purified PP1alpha, at 6.7 µM, stronger effect = higher value
Sequence (P62136 whole entry, looked up): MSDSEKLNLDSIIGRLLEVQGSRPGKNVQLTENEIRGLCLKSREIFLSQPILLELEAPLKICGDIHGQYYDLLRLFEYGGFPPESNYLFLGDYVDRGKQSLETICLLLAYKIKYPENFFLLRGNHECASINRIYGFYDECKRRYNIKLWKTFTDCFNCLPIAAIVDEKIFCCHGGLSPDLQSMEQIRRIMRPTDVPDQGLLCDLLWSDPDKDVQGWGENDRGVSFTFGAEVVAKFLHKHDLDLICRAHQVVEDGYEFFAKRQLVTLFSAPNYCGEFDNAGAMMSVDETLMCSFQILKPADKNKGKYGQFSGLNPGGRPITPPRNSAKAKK

SMILES	inhibition
O=C(Nc1nc(-c2ccco2)c(-c2ccco2)s1)c1ccco1	26.9% (active)
COC(=O)N1CN(C(=O)OC)CN(C(=O)OC)C1	-3.93%
CN1CCN(c2ccc(CNS(=O)(=O)c3cccc(F)c3)cc2)CC1	-3.01%
Cc1ccc2nc(N(CCN(C)C)C(=O)C3=COCCO3)sc2c1	-4.21%
COc1ccc(/C=C2\SC(=O)N(CCC(=O)NC3CCS(=O)(=O)C3)C2=O)cc1 (stereo not drawn)	-1.73%
CC1(C)C2CC=C(/C=N/NC(=O)c3ccc(Cl)cc3)C1C2 (stereo not drawn)	0.59%
Cc1ccc(C(=O)NNC(=O)c2cccs2)cc1	3.43%
CCOc1ccc(NC(=O)NNC(=O)c2ccc(Cl)cc2Cl)cc1	3.13%
CCCN(CC(=O)Nc1ccc(OC)c(OC)c1)CC(=O)Nc1ccc(F)c(F)c1F	-0.52%
O=C(NCC(c1ccco1)N1CCc2ccccc2C1)c1ccccc1Cl (stereo not drawn)	-5.84%
COc1ccc(C)cc1-n1nnnc1SCc1nc2ccccc2c(=O)[nH]1	9.72%
CSc1ccccc1NC(=O)c1cc(C2CC2)on1	0.1%
CCOc1ccc(C2/C(=C(/O)c3ccc4c(c3)CC(C)O4)C(=O)C(=O)N2CCCn2ccnc2)cc1 (stereo not drawn)	9.12%
Cc1ccc(-c2nn(-c3ccccc3)cc2CN(Cc2ccccc2)C(=O)CCC(=O)O)o1	-2.67%
O=C(Nc1ccccc1F)c1ccc(S(=O)(=O)N2CCCCCC2)cc1	0.94%
CCN(CC)Cc1c(C(=O)N/N=C/c2cccc(OCc3ccc(F)cc3)c2)nnn1-c1nonc1N	-5.41%
CC(=O)c1c(C)[nH]c(C(=O)OCC(=O)Nc2sc3c(c2C#N)CCCC3)c1C	8.8%
CCOc1cc(C)ccc1OCc1nnc(SCC(=O)Nc2cccc(C(=O)O)c2)n1-c1ccccc1	-6.28%
Cc1ccnc(NC(=O)c2ccc(Cl)c([N+](=O)[O-])c2)c1	-0.42%
CCCCCCCCCCOC(=O)Cn1c(COc2ccc(C)cc2)[n+](C)c2ccccc21	44.7% (active)
CCS(=O)(=O)N1Cc2ccccc2CC1C(=O)Nc1nc2ccc(F)cc2s1 (stereo not drawn)	3.36%
Cc1noc(/C=C/c2ccco2)c1S(=O)(=O)N1CCC(C(=O)Nc2ccc(Cl)cn2)CC1	0.73%

SMILES	inhibition
COc1ccc(NS(=O)(=O)c2ccc(C)c(C(=O)NCC(c3cccs3)N3CCOCC3)c2)cc1 (stereo not drawn)	-0.23%
CS(=O)(=O)C1=NN2C(=N)/C(=C\c3ccc(OCCOc4ccccc4)cc3)C(=O)N=C2S1	12.2%
CSc1ccc(/C=N\NC(=O)COc2ccc(Cl)cc2Br)cc1	45.6% (active)
CCn1c(SCC(=O)Nc2ccc(Br)cc2)nc2sc3c(c2c1=O)CCN(C)C3	3.91%
COCC(C)NC(=O)COc1nncc2ccccc12 (stereo not drawn)	-1.71%
NC(=O)c1ccsc1NC(=O)COC(=O)Cc1n[nH]c(=O)c2ccccc12	-0.46%
COc1ccc(/C=N/NC(=O)CNC(=O)c2ccc(S(=O)(=O)N3CCCC3)cc2)c(OC)c1	0.14%
COCCC(=O)N1CCC(Oc2ccc(C(=O)NCc3ccon3)cc2)CC1	-0.97%
O=C(CN1CCN(Cc2ccccc2)CC1)NC(c1ccccc1)c1ccccc1	10.6%
O=C(Nc1ccccc1N1CCN(C(=O)c2ccccc2)CC1)c1ccco1	0.05%
Cc1ccc(C(=O)NNC(=O)c2cc3cc4ccccc4nc3s2)cc1	15.8% (active)
COC(=O)C1=C(O)/C(=C/c2ccc(OCC(=O)Nc3ccccc3)cc2)N=C1C	1.71%
Cc1ccc(-c2cc(C(=O)N/N=C/C=C/c3ccco3)c3ccccc3n2)cc1C	20% (active)
COc1cccc(/C=N/Nc2cc(C)nc(-c3ccccc3O)n2)c1O	6.15%
COc1ccc(OC(C)C(=O)Nc2cccnc2)cc1 (stereo not drawn)	3%
CC(=O)Nc1ccc(S(=O)(=O)N2CCC(NC(=O)c3ccccc3)CC2)cc1	0.38%
COC(=O)c1ccc(-c2c(-c3ccccc3)ncc3cc(OC)c(OC)cc23)cc1	1.2%
CCOc1ccc(NC(=O)c2ccc(NC(=O)COC(=O)c3ccc(NC(=O)CC#N)cc3)cc2)cc1	75.8% (active)
Cc1ccc2c(c1)NCC(C(=O)NC1CCC(C)CC1)O2 (stereo not drawn)	-3.3%
Cc1cc(C(=O)CCl)c(C)n1CC1COc2ccccc2O1 (stereo not drawn)	-1.57%
COc1ccc(C(=O)Nc2ncc3c(n2)-c2ccccc2CC3)cc1	-1.56%
Oc1c(CN2CCN(c3ccc(F)cc3)CC2)cc(Cl)c2cccnc12	35.2% (active)

SMILES	inhibition
O=C1N=C(N2CCCC2)S/C1=C\c1cccc(Br)c1	-0.89%
Cc1cc(C)c(S(=O)(=O)NCCCN2CCOCC2)cc1Br	-3.53%
CCS(=O)(=O)C1=NSC2=NC(=O)/C(=C\c3ccc(OS(=O)(=O)c4ccccc4)cc3)C(=N)N21	1.95%
Cc1ccc2cc(CCNC(=O)c3ccc4c(c3)OCO4)c(=O)[nH]c2c1	0.9%
Cc1ccc(S(=O)(=O)CCC(=O)OCc2ccccc2)cc1	-6.27%
Cc1ccc(Oc2nc(-c3ccccn3)nc3ccccc23)cc1	17.4% (active)
Cc1ccc(N2C(=O)C3N=NN(CC(=O)N4N=C(c5cccc6ccccc56)CC4c4ccccc4)C3C2=O)cc1 (stereo not drawn)	29.8% (active)
CC(=O)Nc1cccc(C(=O)OCC(=O)Nc2nnc(-c3ccccc3)o2)c1	0.85%
CC1(C)O[C@@H]2[C@H](O1)[C@@H](CO)O[C@H]2n1c(N2CCCCC2)nc2c(N)ncnc21	-3.13%
CCCN1CCN(C(=O)CCCNC(=O)c2ccc(Cl)cc2)CC1	-3.09%
C=CCOc1ccc(/C=C2\SC(=S)N(CCC(=O)O)C2=O)cc1	6.24%
COc1ccccc1/C=N\Nc1cc(C)nc(-n2nc(C)cc2C)n1	30.7% (active)
Cc1ccc(OCC(=O)N2CCN(S(=O)(=O)c3ccc(Cl)s3)CC2)cc1C	2.28%
COc1ccc(N(CC(=O)N/N=C/c2cccc3c2OCCO3)S(=O)(=O)c2ccc(NC(C)=O)cc2)cc1	4.91%
O=C(Nn1c(SCc2ccc([N+](=O)[O-])cc2)nc2ccccc2c1=O)c1ccc(F)cc1	15.9% (active)
Cc1ccc(C2=N/C(=C\c3ccc(OS(=O)(=O)c4ccc(C)cc4)cc3)C(=O)O2)cc1	0.93%
c1ccc(-c2cc(-c3ccccc3)[nH]n2)cc1	2.76%
O=C(O)CC(CC(=O)N1CCOCC1)c1ccccc1 (stereo not drawn)	-2.86%
Cc1ccc(C)c2[nH]c(=O)c(CN(Cc3cccnc3)C(=S)NCc3ccco3)cc12	1.73%
CC(=O)Nc1ccc(SC[C@H](Cc2ccccc2)N2CC[C@@H](C)CCC2=O)cc1	2.41%
O=C(NCc1ccc2c(c1)OCO2)C12CC3CC(CC(C3)C1)C2	-3.56%
CC(=O)Oc1ccccc1C1=NN(C(C)=O)C(c2ccccc2)C1 (stereo not drawn)	-2.36%

SMILES	inhibition
CCc1ccc(-c2nn(-c3ccccc3C)cc2C(=O)N2CCN(C3CCS(=O)(=O)C3)CC2)cc1 (stereo not drawn)	-1.65%
Cc1ccc(-c2nn(-c3ccccc3)cc2/C=C/C(=O)Nc2cccc(S(N)(=O)=O)c2)cc1	2.13%
CCn1c(SCC(=O)N/N=C/C=C/c2ccccc2[N+](=O)[O-])nnc1-c1ccccc1	-0.35%
C/C(CC(O)(/C=N/O)c1ccccc1)=N\O (stereo not drawn)	31.4% (active)
Cc1ccccc1-n1c(SCC(=O)Nc2cccc3ccccc23)nc(O)cc1=O	15.6% (active)
CC(Sc1nnnn1C)C(=O)NC(=O)NC1CCCCC1 (stereo not drawn)	10.8%
N#CC1=C(N)Oc2c(sc3ccccc23)C1c1ccco1 (stereo not drawn)	15.7% (active)
CCOC(=O)C1=C(CCc2ccccc2)NC(=O)NC1c1ccc2ccccc2c1 (stereo not drawn)	9.37%
Cc1nccc(-c2ccc(-n3c(C)ccc3C)cc2)n1	-1.67%
COc1ccc2nc(Nc3nc(-c4ccncc4)cs3)sc2c1	15.7% (active)
Oc1c(C(c2ccccn2)N2CCOCC2)ccc2cccnc12 (stereo not drawn)	78.5% (active)
O=C(/C=C/c1ccc(F)cc1)NC(=S)NNC(=O)c1cccnc1	24.8% (active)
Cc1ccc(C)c(Cn2nnc3c(=O)[nH]c(C(=O)Nc4ccc(F)cc4)nc32)c1	46.5% (active)
C#CCOCCOCCOCCNc1nc(N2CCN(C(=O)[C@H](C(C)C)n3cc(CCO)nn3)CC2)nc(N2CCN(C(=O)[C@H](C(C)C)n3cc(CCO)nn3)CC2)n1	-0.91%
CC(C)c1cc(C(N)=O)c(NC(=O)c2cccc(COc3ccc(Br)cc3)c2)s1	6.73%
Cc1ccc2nc(N3CCN(C(=O)c4ccco4)CC3)sc2c1	-4.18%
CC1=C(C(N)=O)C(c2ccc(Br)cc2)n2ncnc2N1 (stereo not drawn)	1.51%
CCOc1ccc(C(O)Cn2c(=N)n(CCN3CCCCC3)c3ccccc32)cc1 (stereo not drawn)	0.66%
C=CCNC(=O)CC12CC3CC(C1)CC(CC(=O)NCC=C)(C3)C2	-3.18%
O=C1NN(c2ccccc2)C(=O)/C1=C/c1ccc(-c2cccc(C(=O)O)c2)o1	5.88%
CCn1cc(CNC(=O)c2cc([N+](=O)[O-])c(C)c([N+](=O)[O-])c2)cn1	-2.81%
COc1cc(-c2nn3c(-c4cccc(C)c4)nnc3s2)cc(OC)c1OC	7.7%
